In PubChem BioAssay AID2116 (The Scripps Research Institute Molecular Screening Center, 2009) one finds current density and outcome data, which are given here for five molecules.

The assay has as its target Mucolipin-3 (Homo sapiens) (UniProt Q8TDD5). The experiment in a line: activators of mucolipin-3 and mucolipin-2 – cell-based, patch clamp, Fura-2 profiling panel (AID 2116). The conditions noted are these: HEK293 cells expressing TRPML3-YFP, TRPML3 Patch Clamp Assay; patch clamp current at -80 mV.

The structures appear in SMILES notation. Active and inactive are the calls of the source. No rule for the calls is given here.

Chain of Mucolipin-3 (Homo sapiens) (Q8TDD5 whole entry, looked up): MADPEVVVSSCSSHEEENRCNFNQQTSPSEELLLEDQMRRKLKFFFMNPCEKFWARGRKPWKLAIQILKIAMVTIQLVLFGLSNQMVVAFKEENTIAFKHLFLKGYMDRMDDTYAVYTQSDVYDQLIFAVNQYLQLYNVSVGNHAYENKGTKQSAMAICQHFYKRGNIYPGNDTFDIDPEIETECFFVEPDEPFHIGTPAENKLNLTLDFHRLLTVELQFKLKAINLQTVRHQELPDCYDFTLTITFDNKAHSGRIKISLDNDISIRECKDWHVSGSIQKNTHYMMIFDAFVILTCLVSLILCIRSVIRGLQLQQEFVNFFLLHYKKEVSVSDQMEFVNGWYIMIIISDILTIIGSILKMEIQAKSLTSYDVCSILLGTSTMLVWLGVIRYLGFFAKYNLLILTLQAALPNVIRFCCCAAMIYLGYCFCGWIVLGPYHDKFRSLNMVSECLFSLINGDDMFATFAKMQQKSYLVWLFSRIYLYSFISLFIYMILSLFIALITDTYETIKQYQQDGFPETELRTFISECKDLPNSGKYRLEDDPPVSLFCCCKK

Regarding `O=S(=O)(Nc1ccccc1N1CCOCC1)c1ccc(Cl)s1`, the current density was -0.37 nA/pF and the outcome was “active; no effect on six other TRP channels”.
With `O=S(=O)(Nc1ccccc1N1CCCCC1)c1ccc(Cl)s1`, the current density was -0.24 nA/pF and the outcome is “active; no effect on six other TRP channels”.
For `O=S(=O)(NC1CCCCC1N1CCOCC1)c1ccc(Cl)cc1` (stereo not given) the same measures were -0.55 nA/pF and “active; no effect on six other TRP channels”.
As to `Cc1ccc(N2CCN(S(=O)(=O)N3CCCCC3)CC2)c(C)c1`, the current density is -0.42 nA/pF and the outcome was “active; no effect on six other TRP channels”.
For `Cc1ccc(S(=O)(=O)Nc2ccccc2-c2ccccc2)cc1`, the current density was -0.02 nA/pF and the outcome is “active; no effect on six other TRP channels”.
